CBX7 inh – inhibitors of human CBX7 binding to H3K27me3 peptide; O95931; AlphaScreen His6-CBX7 / biotin-H3K27me3 peptide binding; stronger effect = lower value; normalised signal (fraction of DMSO) (no concentration beside the values); 1.1% of 66,000 active; AID 1224903; in the data active = normalised signal below about 0.5
Target sequence (O95931 whole entry, looked up): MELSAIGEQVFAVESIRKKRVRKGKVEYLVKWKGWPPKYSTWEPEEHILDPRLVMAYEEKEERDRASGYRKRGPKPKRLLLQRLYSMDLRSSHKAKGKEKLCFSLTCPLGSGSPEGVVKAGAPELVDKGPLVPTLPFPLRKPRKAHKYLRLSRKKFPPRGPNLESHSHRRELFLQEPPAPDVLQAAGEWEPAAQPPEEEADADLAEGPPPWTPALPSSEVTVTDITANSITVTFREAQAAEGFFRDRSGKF
Of the large screens only hits and unclear results are named; the others gave an inactive call; ! = not active in a repeat. This is one part of a sample in which hits are shown more often than they occur.

COc1ccc(CNc2ccc3c(c2)nc(C)n3Cc2ccccc2)cc1	CBX7 inh 0.35
COc1ccccc1Nc1nc(-c2sc(NC(C)=O)nc2C)cs1	none
Cc1ccn2c(-c3csc(Nc4ccccc4Cl)n3)c(C)nc2c1	none
CCN1CCCc2cc(CN(CCN3CCOCC3)C(=O)Nc3ccc(C)c(C)c3)ccc21	CBX7 inh 0.22
Cc1cc(C)c(S(=O)(=O)Nc2cccc3cccnc23)c(C)c1	none
O=C(C1CCN(S(=O)(=O)c2cccnc2)CC1)N(CCc1ccccc1)Cc1ccccc1	none
COc1ccccc1Nc1nc(-c2sc(N)nc2C)cs1	CBX7 inh 0.37
COc1ccc(Nc2ncc(C(=O)Nc3cnc4ccccc4c3)c3ccccc23)cc1	none
COc1cc(C(=O)NCc2nnc(SCC(=O)Nc3cc(C)on3)o2)cc(OC)c1OC	CBX7 inh 0.051
Cc1ccc(-c2nn(CC(=O)NC3CCCC3)c(=O)c3ccccc23)cc1	none
COc1ccc(Nc2nc(-c3sc(NC(C)=O)nc3C)cs2)cc1	none
Cc1ccc(Nc2c(-c3c[nH]c4ccccc34)nc3ccc(Br)cn23)cc1	CBX7 inh 0.49
COc1ccc(C(=O)c2cn(Cc3ccc(F)cc3)c3ccccc3c2=O)cc1	none
Cc1ccc(Nc2nc(-c3c(C)nc4sccn34)cs2)cc1	none
Cc1ccccc1Nc1c(-c2c[nH]c3ccccc23)nc2ccc(Br)cn12	none
Cc1nc2sccn2c1-c1csc(Nc2cccc(O)c2)n1	CBX7 inh 0.27!
CCc1ccccc1NC(=O)CCCN1C(=O)c2cccnc2C1=O	none
Cc1ccn2c(-c3csc(Nc4ccccc4C)n3)c(C)nc2c1	none
FC(F)(F)c1ccc(CSc2ncnc3ccccc23)cc1	none
CC(=O)Nc1cccc(NC(=O)Cn2cnc3c(nnn3Cc3ccc(F)cc3)c2=O)c1	none
COc1ccc(Cl)cc1NC(=O)CSc1nccn1-c1ccc(F)cc1	CBX7 inh 0.4
COC(=O)c1cccc(CNCCc2c(C)[nH]c3ccc(OC)cc23)c1	none
COc1cc(Nc2nc(-c3ccc(C)cc3)cs2)c(OC)cc1Cl	CBX7 inh 0.46!
CCCOc1ccc(-c2nc(-c3ccc(C)cc3)no2)cc1	none
CC(C)Cn1c(CNC(=O)c2ccc(Cl)cc2)nc2ccccc21	none
Cc1ccc(-c2csc(Nc3ccccc3Cl)n2)cc1	none
CCC(C)NC(=O)CC(C(=O)N1CCc2ccccc21)n1ccnc1 (configuration not stated)	none
COC(=O)c1ccc(C(=O)NCCc2c(C)[nH]c3ccc(OC)cc23)cc1	none
COc1ccc(-c2cn(-c3ccc(F)cc3)c(SCC(=O)Nc3cccc(Cl)c3)n2)cc1OC	none
Brc1ccc2[nH]c3c(c2c1)CCCC3NCc1ccccc1 (configuration not stated)	none
COC(=O)c1c[nH]n2c(NC3CCCC3)c(-c3cccc(Br)c3)nc12	none
Cc1cc(NC(=O)c2cc(-c3ccc4c(c3)OCO4)on2)nn1Cc1ccc(Cl)cc1	none
COc1ccc2[nH]c(C)c(CCNCC(C)Cc3ccc4c(c3)OCO4)c2c1 (configuration not stated)	CBX7 inh 0.34
CCCCOc1ccc(-c2nc3ccccc3c(C(=O)O)c2C)cc1	none
Cc1ccc(C)c(-c2csc(Nc3ccc4c(c3)OCO4)n2)c1	CBX7 inh 0.35
CCCOc1ccc(-c2nc(Oc3ccc(C(=O)OC)cc3)c3ccccc3n2)cc1	none
O=C(CSc1oc(-c2ccccc2)nc1S(=O)(=O)c1ccc(F)cc1)NC1CCCCC1	none
CCOC(=O)c1c(C)n(CCOc2ccc(-c3ccccc3)cc2)c2ccc(O)cc12	none
CCCc1cc(-c2nc(-c3cccc([N+](=O)[O-])c3)cs2)ccn1	CBX7 inh 0.429
COC(=O)c1c[nH]n2c(NC3CCCCC3)c(-c3ccc(C)cc3)nc12	none
NS(=O)(=O)c1ccc(NC(=O)C2C3C=CC(O3)C2C(=O)O)cc1 (configuration not stated)	none
O=C(CCn1c(=O)c2sccc2n(Cc2cccnc2)c1=O)NCc1ccc2c(c1)OCO2	none
CCCC(O)(c1ccc(OCC)cc1)C(CN1CCOCC1)c1ccccc1 (configuration not stated)	none
Cc1ccc(OCc2nc(-c3ccc(Cl)cc3)no2)c(C)c1	none
CCOc1ccc(C(=O)Nc2ccc3oc(-c4cccc(Cl)c4)nc3c2)cc1	none
COc1ccc(Br)cc1CN(CCc1ccc2c(c1)OCO2)Cc1cccnc1	none
CCC(=O)N1CCc2cc(S(=O)(=O)NCCc3cccc(C)c3)ccc21	none
Cc1ccc2nc(-c3ccccn3)c(Nc3ccc4c(c3)OCO4)n2c1	CBX7 inh 0.0299
CC1CCN(c2nc3ccc(C(=O)NCCCN4CC(C)CC(C)C4)cc3s2)CC1 (configuration not stated)	none
O=C(CC(C(=O)N1CCc2ccccc21)n1ccnc1)NC1CC1 (configuration not stated)	none
CCn1c(=O)c(C(=O)NC(C)c2ccccc2)c(O)c2ccccc21 (configuration not stated)	none
COc1ccc(Nc2nc(-c3ccccc3F)nc3ccccc23)c(OC)c1	none
COc1ccc(-n2ccnc2SCC(=O)Nc2ccc(Cl)cc2)cc1	none
CC(=O)N1CCC(N(C(=O)Nc2ccc(C)c(C)c2)C2CCCCCC2)CC1	none
Cc1onc(-c2c(Cl)cccc2Cl)c1C(=O)NCC1CCCO1 (configuration not stated)	none
O=C(CCCn1nc(-c2ccccc2)c2ccccc21)NCc1ccc(Cl)cc1	none
COc1ccc(C(=O)CC2(O)C(=O)N(Cc3ccc(Cl)cc3)c3ccccc32)cc1 (configuration not stated)	none
CN(CCNC(=O)C1(S(=O)(=O)c2ccc(Cl)cc2)CC1)Cc1ccccc1	none
CC(C)n1cnc2cc(NCc3ccc(Cl)cc3)ccc21	CBX7 inh 0.4
CCOCCCNC(=O)c1ccc2c(c1)N(Cc1ccccc1)C(=O)c1ccccc1S2=O (configuration not stated)	none
CN(C1CCCCC1)S(=O)(=O)c1ccc(C(=O)Nc2nnc(C3CC3)o2)cc1	CBX7 inh 0.028
Cc1ccc2cc(CCNC(=O)C3(c4ccc(Cl)cc4)CCCC3)c(=O)[nH]c2c1C	none
Cc1ccc2c(c1)c(=O)c(C(=O)c1ccccc1)cn2Cc1ccccc1	none
COCCn1c(SCC(=O)N2CCOCC2)nnc1-c1c[nH]c2ccccc12	none
CCCCOc1ccc(-c2nc3c(C(=O)OC)c[nH]n3c2NC2CCCCCC2)cc1	CBX7 inh 0.21
CCOc1ccc(CC(=O)NCCc2cc3cc(C)c(C)cc3[nH]c2=O)cc1	none
CCCCCCC(=O)Nc1c2c(nc3c1CCC3)CCCC2	none
CC(=O)Nc1nc(C)c(-c2csc(Nc3ccc(N)cc3)n2)s1	CBX7 inh 0.47
CCOc1ccc(NC(=O)c2cnc(Nc3ccc(OC)cc3)c3ccccc23)cc1	none
O=C(O)C1CC=CCC1C(=O)N1CCN(c2nc(-c3ccccc3)c3cc([N+](=O)[O-])ccc3n2)CC1 (configuration not stated)	none
CC1CCCC(NC(=O)CN2C(=O)COc3ccc(S(=O)(=O)N4CCOCC4)cc32)C1C (configuration not stated)	none
Clc1ccc2c(Nc3ccc(Oc4ccccc4)cc3)ccnc2c1	none
COc1ccc(OC)c(Nc2nc(-c3sc(NC(C)=O)nc3C)cs2)c1	none
Cc1ccc(Nc2c(-c3ccsc3)nc3ncccn23)c(C)c1	none
Cc1cc(NC(=O)CSc2nnc(CNC(=O)c3c(F)cccc3Cl)o2)no1	CBX7 inh 0.029
COc1ccc(Cl)cc1Nc1nc(-c2sc(C)nc2C)cs1	none
COc1ccc(-n2cnc3cc(NC(=O)c4ccccc4)ccc32)cc1	none
O=C(O)c1cccc(Nc2nc(-c3ccc(F)cc3F)cs2)c1	none
CCCCNc1cc(C)nc2c(-c3ccc(Cl)cc3)c(C)nn12	none
Cc1nc2c(C(=O)NC(C)c3ccccc3)c[nH]n2c(=O)c1Cc1ccccc1F (configuration not stated)	none
CN1CCN(CCCNC(=O)CSCc2cnn(-c3ccccc3)c2-n2cccc2)CC1	none
